# Biological target: Hexose transporter 1 (Plasmodium falciparum) (UniProt O97467)
# Assay: ST_JUDE_LEISH: Cytotoxicity at 2uM final concentration against transgenic Leishmania Mexicana promastigotes LmPfHT that are glucose transport deficient and complemented with the Plasmodium falciparum hexose transporter. Activity is measured by DNA content using SYBR green in vitro
# Format: functional
row,Compound,inhibition
1,c1cc(-c2ccc(CNCCCN3CCOCC3)cc2)cc(-c2nc3ccccc3[nH]2)c1,-0.33%
2,COc1ccc2nc3cc(Cl)ccc3c(NCCN3CCN(C)CC3)c2c1,3.95%
3,COc1cc2nc(Cl)nc(Nc3ccncc3)c2cc1OC,-0.73%
4,COc1cccc2cc(C(=O)N[C@@H](CC(C)C)C(=O)N[C@H](/C=N/N3C(=O)CN(Cc4ccccc4)C3=O)CCc3ccccc3)oc12,8.34%
5,COc1ccc2nccc(N(C)CC3(O)CCC(NCc4cc5c(cn4)OCCO5)CC3)c2n1 (stereo not given),1.7%
6,CN(C)CCNC(=O)c1ccc2c(c1)ncn2-c1cc(OCc2ccccc2C(F)(F)F)c(C(N)=O)s1.CN(C)CCNC(=O)c1ccc2ncn(-c3cc(OCc4ccccc4C(F)(F)F)c(C(N)=O)s3)c2c1,1.7%
7,CC(C)Sc1nc2c(c(=O)n1Cc1ccco1)C1(CCCC1)Cc1ccccc1-2,4.28%
8,Cc1[nH]c(C)c(-c2ccc(OCc3ccc(F)cc3)cc2)c(=O)c1Cl,-0.27%
9,CCOC(=O)c1ccc(NC(=O)Nc2cccc(-c3ccc(-c4nc5ccccc5[nH]4)cc3)c2)cc1,1.48%
10,CCCc1cnc2nc(N)nc(N)c2c1C,-0.62%
11,COc1ccc(S(=O)(=O)NCCC2CCN(CCCCCNC(=O)C=Cc3ccc(Cl)c(Cl)c3)CC2)cc1,2.12%
12,O=C(NCCCN1CCCC1=O)NCc1ccccc1,-0.23%
13,FC(F)(F)c1ccc2[nH]ccc(=NN=Cc3cccc(Cl)c3)c2c1,-0.16%
14,CCc1nnc2sc(-c3cccc(NC(=O)c4ccc(OC)c(Cl)c4)c3)nn12,2.45%
15,Cc1cccc2nc(-c3ccc(-c4cccc(NC(=O)NCc5ccccc5)c4)cc3)[nH]c12,1.64%
16,CN(C)c1ccc(C=CC(=O)NC(=O)c2ccccc2O)cc1,2.19%
17,COc1cc(NC(=O)c2cccs2)c(C(=O)NCc2ccc(C)cc2)cc1OC,4.22%
18,CC(C)C[C@H](NC(=O)c1cc(-c2ccc(C(C)(C)C)cc2)no1)C(=O)O.CC(C)C[C@H](NC(=O)c1conc1-c1ccc(C(C)(C)C)cc1)C(=O)O,0.89%
19,O=C(Nc1cccc(CN2CCCN(CCc3ccccc3)CC2)c1)c1ccc(Cl)c(Cl)c1,8.5%
20,COc1cc(NC(=O)c2sc(-c3ccc(Cl)cc3)cc2Cl)ccc1OCCN1CCCC1,9.57%

row,Compound,inhibition
1,Cc1ccc(-c2ccn(Cc3cccc(OCc4ccccc4)c3)n2)cn1.Cc1ccc(-c2ccnn2Cc2cccc(OCc3ccccc3)c2)cn1,1.4%
2,COc1ccc(-c2nc(NC(=O)CSc3ccc([N+](=O)[O-])cc3)sc2C)cc1,-0.37%
3,Cc1cc(-c2cccc(CNC3CCN(C)CC3)c2)ccc1S(=O)(=O)NC1CCC1,1.62%
4,CC(=O)Nc1ccc(OCCCCN(Cc2ccccc2C(F)(F)F)c2ccc(C#N)c(C(F)(F)F)c2)c(Cl)c1,4.65%
5,Cc1cc(=NN=Cc2cccc(Cl)c2)c2ccccc2[nH]1,6.14%
6,CCN(CC)CCN(Cc1ccc(-c2ccc(C(F)(F)F)cc2)cc1)C(=O)Cn1cc(CCCCc2cccc(F)c2F)c(=O)c2ccccc21,6.93%
7,CN(Cc1ccc(-c2ccc(C(F)(F)F)cc2)cc1)C(=O)Cn1c(CCc2cccc(F)c2F)nc(=O)c2ccc(N3CCN(CCN4CCCCC4)CC3)nc21,7.16%
8,COc1cccc(CN2CCCN(Cc3cccc(NC(=O)c4ccc(Cl)c(Cl)c4)c3)CC2)c1,-0.94%
9,O=C(Nc1c(F)cccc1F)c1cccc(-c2nn3ccccc3c2-c2ccnc(Nc3cccc(-c4cnco4)c3)n2)c1,4.66%
10,COc1ccccc1C1CN(CCNC(=O)c2nc(C)c[nH]2)Cc2ccccc2O1 (stereo not given),2.02%
11,CCc1nc(N)nc(N)c1-c1ccc(Cl)cc1,3.31%
12,CCCNCc1ccc(-c2ccc(CN(CCOC)C(=O)Cc3cccnc3)cc2)nc1,1.34%
13,Cc1ccc(C)c(NC(=O)Nc2ccc(C)c(-c3ccc(C(=O)Nc4ccncc4)cc3)c2)c1,3.66%
14,Cc1cc(NS(=O)(=O)c2cccc(C(C)N3CCC(N4CCCC4)CC3)c2)ccc1C(C)C (stereo not given),5.82%
15,O=C(c1cc2ccccc2o1)N1CCc2cc3nccc(N4CCN5CCC[C@H]5C4)c3cc21,4.36%
16,CCNc1cc(C(=O)N[C@@H](Cc2ccoc2)[C@H](O)CNC(C)CCCC(C)C)cc(N2CCCCS2(=O)=O)c1 (stereo not given in full),0.7%
17,Cc1ccccc1-c1cc(=O)c2cc(NC(=O)c3cccs3)ccc2o1,1.54%
18,C=CCOc1ccc(-c2c(C)[nH]c(C)c(Br)c2=O)cc1,2.01%
19,COc1ccc(Nc2ncc3c(-c4ccc(NC(=O)c5cccc(C(F)(F)F)c5)cc4)c[nH]c3n2)cc1OC,-0.05%
20,Cn1nc(-c2cccc(CN[C@@H]3CCc4ccc(O)cc43)c2)c2cnc(NC3CCCC3)nc21,3.87%

# Biological target: Glucose transporter (Leishmania mexicana) (UniProt O61059)
# Assay: ST_JUDE_LEISH: Cytotoxicity at 2uM final concentration against transgenic Leishmania Mexicana promastigotes LmGT2 that are glucose transport deficient and complemented with the L. Mexicana glucose transporter 2. Activity is measured by DNA content using SYBR green in vitro
# Format: functional
row,Compound,inhibition
1,c1cc(-c2ccc(CNCCCN3CCOCC3)cc2)cc(-c2nc3ccccc3[nH]2)c1,2.29%
2,COc1ccc2nc3cc(Cl)ccc3c(NCCN3CCN(C)CC3)c2c1,3.79%
3,COc1cc2nc(Cl)nc(Nc3ccncc3)c2cc1OC,-1.27%
4,COc1cccc2cc(C(=O)N[C@@H](CC(C)C)C(=O)N[C@H](/C=N/N3C(=O)CN(Cc4ccccc4)C3=O)CCc3ccccc3)oc12,6.11%
5,COc1ccc2nccc(N(C)CC3(O)CCC(NCc4cc5c(cn4)OCCO5)CC3)c2n1 (stereo not given),1.71%
6,CN(C)CCNC(=O)c1ccc2c(c1)ncn2-c1cc(OCc2ccccc2C(F)(F)F)c(C(N)=O)s1.CN(C)CCNC(=O)c1ccc2ncn(-c3cc(OCc4ccccc4C(F)(F)F)c(C(N)=O)s3)c2c1,1.86%
7,CC(C)Sc1nc2c(c(=O)n1Cc1ccco1)C1(CCCC1)Cc1ccccc1-2,6.08%
8,Cc1[nH]c(C)c(-c2ccc(OCc3ccc(F)cc3)cc2)c(=O)c1Cl,-1.77%
9,CCOC(=O)c1ccc(NC(=O)Nc2cccc(-c3ccc(-c4nc5ccccc5[nH]4)cc3)c2)cc1,3.89%
10,CCCc1cnc2nc(N)nc(N)c2c1C,0.34%
11,COc1ccc(S(=O)(=O)NCCC2CCN(CCCCCNC(=O)C=Cc3ccc(Cl)c(Cl)c3)CC2)cc1,1.49%
12,O=C(NCCCN1CCCC1=O)NCc1ccccc1,-0.11%
13,FC(F)(F)c1ccc2[nH]ccc(=NN=Cc3cccc(Cl)c3)c2c1,-3.89%
14,CCc1nnc2sc(-c3cccc(NC(=O)c4ccc(OC)c(Cl)c4)c3)nn12,3.88%
15,Cc1cccc2nc(-c3ccc(-c4cccc(NC(=O)NCc5ccccc5)c4)cc3)[nH]c12,1.98%
16,CN(C)c1ccc(C=CC(=O)NC(=O)c2ccccc2O)cc1,1.56%
17,COc1cc(NC(=O)c2cccs2)c(C(=O)NCc2ccc(C)cc2)cc1OC,7.02%
18,CC(C)C[C@H](NC(=O)c1cc(-c2ccc(C(C)(C)C)cc2)no1)C(=O)O.CC(C)C[C@H](NC(=O)c1conc1-c1ccc(C(C)(C)C)cc1)C(=O)O,0.84%
19,O=C(Nc1cccc(CN2CCCN(CCc3ccccc3)CC2)c1)c1ccc(Cl)c(Cl)c1,-3.05%
20,COc1cc(NC(=O)c2sc(-c3ccc(Cl)cc3)cc2Cl)ccc1OCCN1CCCC1,9.29%

row,Compound,inhibition
1,Cc1ccc(-c2ccn(Cc3cccc(OCc4ccccc4)c3)n2)cn1.Cc1ccc(-c2ccnn2Cc2cccc(OCc3ccccc3)c2)cn1,-0.57%
2,COc1ccc(-c2nc(NC(=O)CSc3ccc([N+](=O)[O-])cc3)sc2C)cc1,-1.33%
3,Cc1cc(-c2cccc(CNC3CCN(C)CC3)c2)ccc1S(=O)(=O)NC1CCC1,0.45%
4,CC(=O)Nc1ccc(OCCCCN(Cc2ccccc2C(F)(F)F)c2ccc(C#N)c(C(F)(F)F)c2)c(Cl)c1,4.57%
5,Cc1cc(=NN=Cc2cccc(Cl)c2)c2ccccc2[nH]1,3.65%
6,CCN(CC)CCN(Cc1ccc(-c2ccc(C(F)(F)F)cc2)cc1)C(=O)Cn1cc(CCCCc2cccc(F)c2F)c(=O)c2ccccc21,10.4%
7,CN(Cc1ccc(-c2ccc(C(F)(F)F)cc2)cc1)C(=O)Cn1c(CCc2cccc(F)c2F)nc(=O)c2ccc(N3CCN(CCN4CCCCC4)CC3)nc21,3.71%
8,COc1cccc(CN2CCCN(Cc3cccc(NC(=O)c4ccc(Cl)c(Cl)c4)c3)CC2)c1,2.19%
9,O=C(Nc1c(F)cccc1F)c1cccc(-c2nn3ccccc3c2-c2ccnc(Nc3cccc(-c4cnco4)c3)n2)c1,1.5%
10,COc1ccccc1C1CN(CCNC(=O)c2nc(C)c[nH]2)Cc2ccccc2O1 (stereo not given),5.66%
11,CCc1nc(N)nc(N)c1-c1ccc(Cl)cc1,3.36%
12,CCCNCc1ccc(-c2ccc(CN(CCOC)C(=O)Cc3cccnc3)cc2)nc1,3.67%
13,Cc1ccc(C)c(NC(=O)Nc2ccc(C)c(-c3ccc(C(=O)Nc4ccncc4)cc3)c2)c1,2.82%
14,Cc1cc(NS(=O)(=O)c2cccc(C(C)N3CCC(N4CCCC4)CC3)c2)ccc1C(C)C (stereo not given),1.55%
15,O=C(c1cc2ccccc2o1)N1CCc2cc3nccc(N4CCN5CCC[C@H]5C4)c3cc21,6.35%
16,CCNc1cc(C(=O)N[C@@H](Cc2ccoc2)[C@H](O)CNC(C)CCCC(C)C)cc(N2CCCCS2(=O)=O)c1 (stereo not given in full),0.83%
17,Cc1ccccc1-c1cc(=O)c2cc(NC(=O)c3cccs3)ccc2o1,-8.62%
18,C=CCOc1ccc(-c2c(C)[nH]c(C)c(Br)c2=O)cc1,-0.17%
19,COc1ccc(Nc2ncc3c(-c4ccc(NC(=O)c5cccc(C(F)(F)F)c5)cc4)c[nH]c3n2)cc1OC,-0.51%
20,Cn1nc(-c2cccc(CN[C@@H]3CCc4ccc(O)cc43)c2)c2cnc(NC3CCCC3)nc21,4.68%

# From ChEMBL document CHEMBL3433997, “St. Jude Leishmania screening dataset” (2016)
